Bioassay records: PubChem, several laboratories
Sampled rows, rich in hits. Any-hit rate of the full collection: about 1.7%.
MT1-MMP txn act: MT1-MMP promoter transcription activation. activation factor at 10 µM. HT1080 MT1-MMP promoter luciferase reporter, luminescence, overnight; active compounds read high. actives 0.16% (n = 86,000);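 active means activation factor of at least 2 for MT1-MMP transcription at 10 µM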
Measles CPE: protection of cells from measles virus | Measles virus-infected cells, CPE protection, absorbance | protection (pct of control), % at 4 µM | actives 1.5% (n = 140,000); in the data active means protection mostly above about 24%, no sharp cut-off; inactive means mostly below about 26%
Smad3 inh: blocks human Smad3 binding to FoxH1 peptide. P84022. TR-FRET Smad3/Dy647-FoxH1 peptide binding, europium anti-His. inhibition, % at 25 µM. actives 0.29% (n = 88,000). AID 630;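 active means compounds that reduce the energy-transfer binding signal between the protein and its labelled peptide by more than half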;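 further: 0% = Smad3 plus labelled peptide maximal FRET and 100% = peptide-only background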
Target sequence (P84022 whole entry, looked up): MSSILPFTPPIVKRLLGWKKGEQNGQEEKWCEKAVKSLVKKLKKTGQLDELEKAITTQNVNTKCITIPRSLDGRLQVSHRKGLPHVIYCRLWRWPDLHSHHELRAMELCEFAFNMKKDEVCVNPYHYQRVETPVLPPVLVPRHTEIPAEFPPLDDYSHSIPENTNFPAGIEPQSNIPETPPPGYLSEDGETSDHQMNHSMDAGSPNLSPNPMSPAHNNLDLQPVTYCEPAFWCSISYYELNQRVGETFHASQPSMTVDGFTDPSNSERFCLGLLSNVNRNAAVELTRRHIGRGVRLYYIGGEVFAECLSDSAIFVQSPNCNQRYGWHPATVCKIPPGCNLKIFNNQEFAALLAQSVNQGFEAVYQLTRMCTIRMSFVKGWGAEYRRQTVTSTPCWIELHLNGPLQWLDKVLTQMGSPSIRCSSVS
* = called active by the depositor; nt = no result shown; [ ] = dose if it differs, or a comment.

SMILES | MT1-MMP txn act | Measles CPE | Smad3 inh
N#CC(C#N)=C1NC2(CCCC2)Cc2ccccc21 | nt | 6 | nt
CN(C)c1ccc(C2N([C@H](C#N)c3ccc(N(C)C)cc3)CCCN2[C@@H](C#N)c2ccc(N(C)C)cc2)cc1 (stereo not given in full) | nt | nt | 3
Cc1ccc(Cn2nnc3c(=O)[nH]c(C4CCCN(S(=O)(=O)c5ccccc5)C4)nc32)cc1 (stereo not given) | 1.3 | 46* | 14
O=C(O)CSc1nnc(-c2ccc3c(c2)OCO3)o1 | 1.1 | 4 | 9
Cc1nc2ccccc2c(=O)n1/N=C/c1ccccn1 | 1 | 7 | -4
N#Cc1ccc(C(=O)NCC(c2ccco2)N2CCCC2)cc1 (stereo not given) | 1.2 | 13 | -10
Cc1cc2c(c(=O)o1)C(CC(C)C)C(C#N)=C(N)O2 (stereo not given) | 1.2 | 11 | 7
Cc1ccc(C(=O)c2c[nH]c(C(=O)NCc3cccnc3)c2)cc1 | nt | 28* | nt
COc1ccc(C/C(C)=N/NC(=S)Nc2ccc(C)c(C)c2)cc1 | nt | 20* | nt
O=C(COc1ncnc2cc([N+](=O)[O-])ccc12)N(CCc1ccccc1)Cc1ccccc1 | nt | 4 | nt
O=C(c1ccc(Cl)cc1)N1CCCCC(Sc2nnc(-c3ccc4c(c3)OCO4)o2)C1=O (stereo not given) | nt | 39* | 2
O=C1c2ccccc2C(=O)c2c(Nc3ccc4c5c(cccc35)C(=O)c3ccccc3-4)cccc21 | nt | nt | 83*
COc1cc(OC)cc(C(=O)NCC(=O)OC2CCOC2=O)c1 (stereo not given) | 1.2 | 6 | nt
O=C1C(Cl)=C(Sc2nnc3c4ccccc4c4ccccc4c3n2)C(=O)c2ccccc21 | nt | nt | 5
CNC1=C(Br)C(=O)c2ccncc2C1=O | 1 | nt | nt
CC(C)=CC(=O)Nc1nnc(-c2ccccc2)s1 | nt | 1 | nt
CCC/C=C(\CCC)C(NS(=O)(=O)c1ccc(-c2ccccc2)cc1)c1ccc(C(=O)OC)cc1 (stereo not given) | 1.2 | nt | nt
C=CCN=c1scc(-c2ccc(F)cc2)n1/N=C/c1ccccn1 | nt | 26 | nt
CCN(CC)S(=O)(=O)c1ccc(N=NC2=C(O)CC(C)(C)CC2=O)cc1 | nt | 27 | nt
CN(C(=O)COC(=O)C1c2ccccc2Oc2ccccc21)C1CCS(=O)(=O)C1 (stereo not given) | 0.9 | 2 | -3
CC1(C)O[C@@H]2[C@@H](CO[C@H]2c2[nH]nc3c(=O)[nH]c(=O)[nH]c23)O1 | nt | nt | -14
Cc1cc(C)nc(N2CCCC(C(=O)NCCc3ccccc3F)C2)n1 (stereo not given) | 1 | 43* | -1
CCn1c(=O)[nH]c2ccccc2c1=O | 1.1 | 15 | 0
CCOC(=O)C1=C(C(F)(F)F)Nc2ncnn2C1c1cc(OC)ccc1OC (stereo not given) | nt | 5 | nt
COC(=O)[C@@]1(Cc2ccccc2)[C@H]2c3cc(C(=O)N4CCCC4)n(CCN4CCNC4=O)c3C[C@H]2CN1C(=O)c1ccccc1 | 1.1 | nt | nt
SMILES | MT1-MMP txn act | Measles CPE | Smad3 inh
COc1cccc(N=c2oc3ccc(OC)cc3cc2-c2nc3ccccc3[nH]2)c1 | nt | 47* | nt
Nc1ccccc1N=Nc1c(S(=O)(=O)O)cc2cc(S(=O)(=O)O)cc(O)c2c1O | nt | nt | 4
C[N+](C)(C)/N=C/c1ccc(O)c(O)c1 | nt | nt | 13
COc1ccc(CCNC(=O)CN2CCC(C)CC2)cc1OC | nt | 32* | nt
Cc1ccc(-c2nc(C3CCCN(S(=O)(=O)c4ccc(C(F)(F)F)cc4)C3)no2)cc1 (stereo not given) | 1 | 31* | nt
CCC1=C(C)N(CCCC(=O)O)C(=O)NC1c1cccc(Cl)c1Cl (stereo not given) | 1.1 | nt | nt
CCOC(=O)c1ccc(NC(=O)Cn2nnc(-c3ccccc3F)n2)cc1 | nt | 1 | nt
CCCCn1c(-c2ccccc2)cnc1SCC(=O)NCCc1ccc(OC)c(OC)c1 | nt | 18 | nt
COc1ccc2c(CC(=O)Nc3cccc(S(=O)(=O)N4CCOCC4)c3)coc2c1 | nt | 26 | nt
Cc1ccc(S(=O)(=O)Oc2ccc3c(c2)O/C(=C\c2cccnc2)C3=O)cc1 | 1 | 33* | -7
C[Si](C)(C)C#Cc1ccccc1NC(=S)Nc1ccccc1 | 1.1 | nt | nt
COc1cc(/C(C)=N\NC(N)=S)cc(OC)c1OC | nt | 35* | nt
O=C1/C(=C/c2cccnc2)Oc2cc(OS(=O)(=O)c3ccc(F)cc3)ccc21 | 1 | 20 | 2
N[C@@H]1[C@H](C(=O)O)[C@@H]2C=C[C@H]1C2 | nt | nt | 2
CC(Cc1ccccc1)C(=O)NCC1CC1 (stereo not given) | 1 | nt | nt
COc1cccc(C(=O)Nc2nc(-c3ccc(S(=O)(=O)N4CCOCC4)cc3)cs2)c1 | 0.9 | 24 | 6
COc1cccc(CSCC(=O)O)c1 | nt | nt | -1
CCOC(=O)c1c(C)n(C)c2ccc(OC(=O)c3ccc([N+](=O)[O-])cc3)cc12 | nt | 9 | nt
O=C1Oc2ccccc2C(=O)/C1=C/N1C(=O)N/C(=C\c2ccccc2O)C1=O | nt | nt | 1
C[C@@]12CCC(=O)C=C1CC[C@H]1[C@H]2[C@@H](O)C[C@]2(C)[C@@H]1CC[C@@]2(O)C(=O)COC(=O)C1CCCC1 | nt | nt | 28
COC(=O)[C@@]1(Cc2ccc(F)cc2)[C@H]2c3cc(C(=O)N4CCCC4)n(Cc4cc(F)cc5c4OCOC5)c3C[C@H]2CN1C(=O)c1ccccc1 | 1.1 | nt | nt
Cc1ccc(Nc2nc(CSc3nnc(-c4cccnc4)n3-c3ccccc3C)cs2)cc1 | nt | 53* | nt
Cc1cccc(Oc2sc(C(=O)c3ccccc3)c(N)c2C#N)c1 | nt | 18 | nt
C=C(C)c1cccc(C(C)(C)NC(=O)Nc2cc(C)ccc2OC)c1 | nt | 60* | nt
Cc1cc(C)c(C#N)c(SCC(=O)Nc2ccc3c(c2)OCO3)n1 | 1.3 | 24 | 16
SMILES | MT1-MMP txn act | Measles CPE | Smad3 inh
Cc1nn(Cc2ccccc2Cl)c(C)c1NC(=O)CCCn1nc([N+](=O)[O-])c(Cl)c1C | nt | 25 | nt
CCCn1c(=O)[nH]c(=O)c2[nH]cnc21 | 1.1 | 8 | 13
O=C(COC(=O)CCCNC(=O)c1ccc(Cl)cc1)Nc1ccc(Br)cc1 | nt | 112* | nt
Cc1nc2nc(-c3ccccc3)nn2c(C)c1Cl | 2.2* | nt | -2
C/C(N[O-])=C(\C)[N+]([O-])=[Fe].CC(=N\[O-])/C(C)=N/[O-].[NH2-].c1c[nH+]c[n-]1 | nt | nt | 72*
CCN=c1scc(-c2ccccc2)n1/N=C/c1ccccn1 | nt | 62* | nt
CN1CCN(c2ccncc2S(=O)(=O)N2CCN(C)CC2)CC1 | nt | nt | 10
CCC/C=C(\CCC)C(NS(=O)(=O)c1ccc(Cl)cc1)c1ccccc1 (stereo not given) | 1.2 | nt | nt
O=C(/C=C/c1ccc(Cl)c([N+](=O)[O-])c1)Nc1cccnc1 | nt | 44* | nt
CNC(=O)[C@H](C)/C=C(\I)C(NC(=O)OCc1ccccc1)c1ccc(C(=O)OC)cc1 (stereo not given in full) | 1.1 | nt | nt
O=c1oc(-c2ccco2)nc2c1cnn2-c1ccccc1 | 1 | 4 | -4
CC(=O)n1c(COS(C)(=O)=O)nc2ccccc21 | nt | nt | 12
Cc1ccc(C(C(=O)Nc2ccc3c(c2)OCO3)N(C)C(=O)Cc2c[nH]c3ccccc23)cc1 (stereo not given) | nt | 8 | nt
O=C1CC(=O)C(n2cncn2)C(c2ccc(Cl)cc2Cl)C1 (stereo not given) | nt | 22* | nt
Cc1csc(NC(=O)CSc2nnc(C)s2)n1 | 1.2 | 14 | -3
COC(=O)c1ccc(C(NC(=O)OCc2ccccc2)/C(=C/[C@@H](C)C(=O)Nc2ccccc2)C(F)(F)F)cc1 (stereo not given in full) | 1.1 | nt | nt
O=C(O)CC1SC(=Nc2ccccc2)N(c2ccccc2)C1=O (stereo not given) | 1 | 51* | 10
COC(=O)c1ccc(N2C(=O)CC(N3CCC(O)(c4ccc(Br)cc4)CC3)C2=O)cc1 (stereo not given) | 1.2 | 6 | -21
CC1(C)CC(C(CCN(Cc2ccccc2)C(=O)c2ccco2)c2ccc(F)cc2)CCO1 (stereo not given) | nt | 27 | nt
O=C1c2ccccc2C(=O)c2c(NCc3cccnc3)cccc21 | nt | 5 | nt
